This is a sample that favours compounds with a hit; in the whole collection about 10% have one here.
HP1b chromo inh: HTS for Inhibitors of HP1-beta Chromodomain Interactions with Methylated Histone Tails. Chromobox protein homolog 1 (Homo sapiens), P83916. Potency, µM (titrated, usually from 114 µM), without a hit: top-dose activity change, negative = inhibition, actives largely listed as inhibitors. AID 540317, 2011. hit rate 0.56% among 390,000. AlphaScreen HP1-beta / biotin-H3K9me3 peptide binding; note: potency is the fitted concentration of half-maximal effect; nearly all actives have a fitted effect of over 70% in size
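HP1-beta protein (50 nM final) preincubated 30 min at room temperature with biotinylated H3(1-18)K9me3 peptide (50 nM) in PBS pH 7.4, 0.01% Tween-20, then compound added for 30 min. AlphaScreen streptavidin donor/nickel chelate acceptor beads (10 ug/mL final), 30 min dark, luminescence read.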
G9a block: qHTS Assay for Inhibitors of Histone Lysine Methyltransferase G9a; G9a H3K9 monomethylation, AlphaScreen, 2 h; AID 504332, 2011; hit rate 8.8% among 350,000; Potency, µM (top dose mostly 102 µM), for inactives: top-dose activity, negative = inhibition, usual class: inhibitors; Histone-lysine N-methyltransferase EHMT2 (Homo sapiens), Q96KQ7; note: potency is the fitted concentration of half-maximal effect; % is set by controls: 0 for no effect and ±100 for the full control effect; nearly all actives have a fitted effect of over 75% in size
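Readings reflect AlphaScreen signal from monomethyl-H3K9 antibody detection. HMT at 20 nM; substrate b-H3K9 500 nM; cofactor SAM 20 uM; 2 h RT reaction; compounds tested as titrations in qHTS with 15 min preincubation.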
Six1-Eya2 blk: qHTS Assay for Inhibitors of the Six1/Eya2 Interaction; Homeobox protein SIX1 (Homo sapiens) + Protein phosphatase EYA2 (Homo sapiens), …; AlphaScreen GST-Six1/His-Eya2 binding, biochemical; stronger effect = lower value; activity change, % (no concentration beside the values); hit rate 0.56% among 360,000; in the data active = activity change below about -65%; inconclusive = mostly about -30% to -63%; note: % is set by controls: 0 for no effect and ±100 for the full control effect
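GST-Six1 + His-Eya2 (5X stock: 250/500 nM); Tris pH 8.0, 300 mM NaCl, 0.05% BSA, 0.02% Tween 20; GSH donor/Ni acceptor beads; 1 h 37 °C dark; AlphaScreen readout.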
BAZ2B block: qHTS Assay for Inhibitors of BAZ2B; Bromodomain adjacent to zinc finger domain protein 2B (Homo sapiens), Q9UIF8; AlphaScreen BAZ2B-H3K14Ac peptide displacement; Potency, µM (top dose mostly 114 µM), for the others: at the top dose activity change, negative = inhibition, most hits filed as inhibitors; hit rate 4.4% among 360,000; AID 504333, 2011; note: potency is the fitted concentration of half-maximal effect; % is set by controls: 0 for no effect and ±100 for the full control effect; nearly all actives have a fitted effect of over 60% in size
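Inhibition is scored as reduced AlphaScreen emission. The BAZ2B/b-H3(5-23)K14Ac complex (50 nM each) in PBS pH 7.4, 0.01% Tween-20 meets compound (up to 110 uM) for 30 min at RT before bead addition.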
CtBP-E1A inh: qHTS Assay for Inhibitors of the CtBP/E1A Interaction. AlphaScreen GST-E1A/His-CtBP binding, 1536-well; stronger effect = lower value. activity change, % (test concentration not listed). hit rate 0.49% among 340,000. AID 651724, 2012; in the data active = activity change below about -65%; inconclusive = mostly about -30% to -63%; note: % is set by controls: 0 for no effect and ±100 for the full control effect
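Steps: dispense buffer (Tris pH 8.0, NaCl 300 mM, TCEP 1 mM, BSA, Tween 20); add 5X protein mix (GST-E1A, His-CtBP, 125 nM each); pin 23 nL compound; 2 h at 37 °C, dark; add 5X beads (50 ug/mL); 1 h; read.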
JMJD2A Tudor inh: qHTS Assay for Inhibitors of JMJD2A-Tudor Domain; Lysine-specific demethylase 4A (Homo sapiens), O75164; AlphaScreen JMJD2A-Tudor / H3K4me3 peptide binding; Potency, µM (top dose mostly 114 µM), without a hit: at the top dose activity change, negative = inhibition, hits mostly inhibitors; hit rate 4.4% among 390,000; AID 504339, 2011; note: potency is the fitted concentration of half-maximal effect; % is set by controls: 0 for no effect and ±100 for the full control effect; nearly all actives have a fitted effect of over 50% in size
An asterisk follows results filed as active; ! = not active in a repeat; [ ] = another dose, or the depositor's remark. Unless noted, calls come from the whole dose curve; as a rule, active = well fitted inhibition curve with a large enough effect; inconclusive = small, poorly fitted or top-dose-only effect; inactive = no such curve, though single readings can be large or run the other way.

What do the screens show for `O=C(O)c1cccc2c1C(=O)c1cc([N+](=O)[O-])cc([N+](=O)[O-])c1-2`?
Six1-Eya2 blk: -29; CtBP-E1A inh: -4

What do the screens show for `CCOC(=O)c1ccc(NC(=O)CC2S/C(=N/N=C3/NC(=O)CS3)NC2=O)cc1` (stereo not drawn)?
HP1b chromo inh: 18%; G9a block: -7%; Six1-Eya2 blk: inconclusive; BAZ2B block: -37%; CtBP-E1A inh: inconclusive; JMJD2A Tudor inh: inconclusive

What do the screens show for `CN(C1CCCCC1)S(=O)(=O)c1ccc2c(c1)c(=O)c(C(=O)NCc1ccc(Cl)cc1)cn2C`?
HP1b chromo inh: 24%; G9a block: 1%[59 µM]; JMJD2A Tudor inh: 3%

How did COc1ccc(N=Cc2c(O)c3ccccc3oc2=O)cc1 do in these assays?
HP1b chromo inh: 27%; G9a block: inconclusive; Six1-Eya2 blk: 3; BAZ2B block: 2%; CtBP-E1A inh: 7; JMJD2A Tudor inh: 1%

How did O=C(CC1CCOCC1)Nc1ccc(Cl)c(Cl)c1 do in these assays?
HP1b chromo inh: 26%; G9a block: 40µM*; Six1-Eya2 blk: -17; BAZ2B block: -15%; CtBP-E1A inh: -12; JMJD2A Tudor inh: 0%

How did CCOC(=O)c1sc2cccc(F)c2c1S(=O)(=O)NCc1ccccc1Cl do in these assays?
HP1b chromo inh: 86%; G9a block: inconclusive; BAZ2B block: -1%; JMJD2A Tudor inh: -21%

How did CCCn1c2ccccc2c2cnn(CC(=O)N(CCCOC(C)C)Cc3ccco3)c(=O)c21 do in these assays?
HP1b chromo inh: -5%; G9a block: inconclusive; BAZ2B block: -13%; JMJD2A Tudor inh: inconclusive

Results for O=C(CSc1nc(-c2cccs2)nc2cc(=O)[nH]n12)Nc1ccccc1 ?
HP1b chromo inh: 32%; G9a block: 17%[59 µM]; BAZ2B block: 56µM*; JMJD2A Tudor inh: -24%

How did O=C(CCC(=O)N1CCSc2ccccc21)Nc1ccc(Cl)cc1 do in these assays?
HP1b chromo inh: 39%; G9a block: -15%[59 µM]; BAZ2B block: -16%; JMJD2A Tudor inh: -15%

How did CCOC(=O)N1CCC(NCCNC(=O)c2ccccc2)CC1 do in these assays?
HP1b chromo inh: 66%; G9a block: 9%[0.501 µM]; Six1-Eya2 blk: 6; BAZ2B block: 45µM*!; CtBP-E1A inh: 3; JMJD2A Tudor inh: 2.2µM*!

What do the screens show for `Cc1cccc(N2CCN(C(=O)c3ccc4c(c3)c(C)c(C)n4C)CC2C)c1` (stereo not drawn)?
HP1b chromo inh: 40µM*; G9a block: 45µM*; Six1-Eya2 blk: inconclusive; BAZ2B block: 22µM*; CtBP-E1A inh: inconclusive; JMJD2A Tudor inh: 28µM*

What do the screens show for `CC(C)COc1ccc(C(=O)N(Cc2ccc(N(C)C)cc2)Cc2ccco2)cc1`?
HP1b chromo inh: -15%; G9a block: 16µM*; BAZ2B block: 13µM*; JMJD2A Tudor inh: 14µM*

What do the screens show for `CC(=O)Nc1ccc(C(=O)N/N=C/c2cc(Br)cc(Br)c2O)cc1`?
HP1b chromo inh: inconclusive; G9a block: 4%; Six1-Eya2 blk: -65*; BAZ2B block: 0%; CtBP-E1A inh: inconclusive; JMJD2A Tudor inh: 56µM*

How did COc1ccc(NCc2ccc([N+](=O)[O-])s2)cc1 do in these assays?
HP1b chromo inh: inconclusive; G9a block: 7.9µM*; Six1-Eya2 blk: -4; BAZ2B block: 50µM*; CtBP-E1A inh: -12; JMJD2A Tudor inh: 56µM*

Results for CCOC(=O)c1cccc(NC(=O)C2=C(C)C(=O)OC23CCCCC3)c1 ?
HP1b chromo inh: 31%; G9a block: -4%[59 µM]; BAZ2B block: -13%; JMJD2A Tudor inh: -7%
